Consider 39 compounds from PubChem BioAssay (NCI).

Structures are written as SMILES. This is part of a sample that, as a whole, favours compounds with a hit. Of some 83,000 tested, about 20% had one in any assay.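 Single-dose data. Exposure time 48 hours. Values below 10 considered active.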 Activity calls are given as the source filed them.

In this assay the test system is OVCAR-5 ovarian. The experiment in a line: NCI-60 one-dose screen, 48 h (100 = growth as untreated, 0 = no growth, -100 = all killed). The conditions noted are these: 10 µM unless noted.
For the compound `CCn1cc(C(=O)O)c(=O)c2cc(F)c(N3CCN(CC(=O)Nc4ccccc4)C(C)C3)c(F)c21` (centres undefined), the growth was 98.3% (inactive).

Turning to `c1cc(OCCN2CCCCC2)ccc1CNc1ccc2nc(CCC3CCCCC3)[nH]c2c1`, the growth is 60.2% (inactive).

Regarding `COC1C(O)CC(OC2CC(OC3CC(O[C@@H]4C(=O)c5c(cc6cc(OC7CC(OC8CC(O)C(O)C(C)O8)C(O)C(C)O7)c(C)c(O)c6c5O)CC4[C@H](OC)C(=O)C(C)=O)OC(C)C3O)OC(C)C2O)OC1C` (some centres undefined), the growth is 13.9% (inactive).

On to `Cc1ccc(OCCOCCOCCOc2ccc(C)n(O)c2=S)c(=S)n1O`, for which the growth was 38.5% (inactive).

On to `Cn1cc(-c2csc(-c3cn(CCCN4CCOCC4)c4ccc(F)cc34)n2)c2cccnc21`, for which the growth is 73% (inactive).

In the case of `O=C1c2cccnc2C(=O)c2c1c(C(=O)OCCc1ccccn1)c1ccccn21`, the growth was 9.08% (active).

As to `C#CCOc1cccc(Nc2ncnc3c2ncn3C2CCN(C(=O)CCl)C2)c1` (centres undefined), the growth is -88.4% (active).

For `O=C(Cn1nc(-c2cccc3ccccc23)ccc1=O)NCc1cccc(Cl)c1`, the growth was 67.8% [50 µM] (inactive).

For the compound `CC1(C)CC[C@]23CC[C@]4(C)[C@H](CC[C@@H]5[C@@]6(C)C/C(=C/O)C(=O)C(C)(C)[C@@H]6CC[C@]54C)[C@H]2[C@H]1OC3`, the growth was 107% (inactive).

For the compound `Clc1ccc(-c2cc(-c3ccccc3)nc(N3CCN(CCCNc4ccnc5cc(Cl)ccc45)CC3)n2)cc1`, the growth was 33.5% (inactive).

For `Nc1nc(C(=O)N/N=C/c2ccc(F)cc2)nn1-c1ccc(S(N)(=O)=O)cc1`, the growth was 104% (inactive).

Turning to `CN(C)c1ccc(CNCCO)cc1`, the growth was 67.6% (inactive).

Regarding `Nc1c(Br)cc2c(c1Br)Cc1cc([N+](=O)[O-])ccc1-2`, the growth is 112% (inactive).

Regarding `COC(=O)Cn1c2c(c3c(OC)cccc31)C(=O)c1ccccc1-2`, the growth is 81.1% (inactive).

As to `O=C(/C=C/c1ccccc1)c1ccc(-n2cc(CN3CCN(c4cc5c(cc4F)c(=O)c(C(=O)O)cn5C4CC4)CC3)nn2)cc1`, the growth was 92.2% (inactive).

With `Cc1cc2oc(/C=C/c3ccccc3)cc(=O)c2c(C)c1Cl`, the growth is 104% (inactive).

For `Cc1nc(N/N=C/c2cn(-c3ccccc3)nc2-c2cc3ccccc3oc2=O)sc1N=Nc1ccccc1`, the growth is 104% (inactive).

Consider `Oc1c(CN2CCC(N3CCOCC3)CC2)cc(Cc2cc(CN3CCC(N4CCOCC4)CC3)c(O)c3ncccc23)c2cccnc12`, for which the growth was 47.3% (inactive).

As to `N#Cc1nn(-c2cc(=O)[nH]c3ccc(Br)cc23)c(N)c1C#N`, the growth was 103% (inactive).

As to `CCCCO[C@@H]1C=C2[C@H]3CC(C)(C)C(=O)C[C@]3(C(=O)O[C@@H]3O[C@H](CO[C@@H]4O[C@H](CO)[C@@H](OC5OC(C)C(O)C(O)C5O)[C@H](O)[C@H]4O)[C@@H](O)[C@H](O)[C@H]3O)CC[C@@]2(C)[C@]2(C)CC[C@H]3C(C)(C)C(=O)CC[C@]3(C)[C@@H]12` (some centres undefined), the growth is 96.1% (inactive).

On to `CC(=O)c1c(Nc2cccc(F)c2)[nH]c2c(Cl)cc(Cl)c(Cl)c2c1=O`, for which the growth is 15.3% (inactive).

In the case of `O=c1cc(CP(=O)(O)O)c2cc(O)c(-c3ccccc3)cc2o1`, the growth was 101% (inactive).

In the case of `CC(=O)c1sc(-c2ccc(F)cc2)cc1O`, the growth was 111% (inactive).

Consider `CC(=O)c1ccc(-n2cc(CN3CCN(c4cc5c(cc4F)c(=O)c(C(=O)O)cn5C4CC4)CC3)nn2)cc1`, for which the growth was 103% (inactive).

On to `COc1ccc(CN2C(=O)OC(C)(COC(C)=O)C2=O)cc1` (centres undefined), for which the growth is 97.2% (inactive).

In the case of `O=C1CCCC1[n+]1ccccc1` (centres undefined), the growth was 70.5% (inactive).

As for `CN(C)CCC(=O)C1CC1`, the growth is 100% (inactive).

Take `Nc1ccc(-c2ccncc2)cc1NC(=O)N1CCCC1`: the growth was 109% (inactive).

Consider `O=c1oc2c(cnc3ccccc32)cc1-c1cccc(Cl)c1`, for which the growth was 94% (inactive).

Take `C/C(=C(\c1ccc(OCCN2CCCCCC2)cc1)c1ccc(OC(=O)c2ccccc2)cc1)c1ccc(Cl)cc1`: the growth was 68.5% (inactive).

In the case of `Nc1cccc(-c2ccc(COc3ccc(CC4SC(=O)NC4=O)cc3)cc2)c1` (centres undefined), the growth was 92.2% (inactive).

As to `C=C(C)[C@@H]1CC[C@]2(COC3CCCCO3)CC[C@]3(C)[C@H](CC[C@@H]4[C@@]5(C)C=C(C=O)C(=O)C(C)(C)[C@@H]5CC[C@]43C)[C@@H]12` (some centres undefined), the growth was -19% (active).

Regarding `O=C1CCCCN1c1ccc(C2=NCCCN2)cc1`, the growth is 95.9% (inactive).

Consider `Cc1cc(=O)oc2cc(Oc3nc(Br)cn4c(Br)cnc34)ccc12`, for which the growth was 101% (inactive).

Regarding `C=CN(C(=O)N1CCN(c2cc3c(cc2F)c(=O)c(C(=O)O)cn3C2CC2)CC1)c1nc(-c2ccc(Cl)cc2)cs1`, the growth was 85.7% (inactive).

Regarding `Cc1ccccc1N1CCN(C(=S)c2ccccc2)CC1`, the growth was 93.4% (inactive).

With `COc1ccc(Cl)cc1Nc1nc(C(F)(F)F)ccc1C(=O)N/N=C/c1ccc([N+](=O)[O-])cc1`, the growth was 4.96% (active).

As for `O=C(Nc1nc(Cl)nc(Nc2ccc(N3CCOCC3=O)cc2)n1)c1ccc(Cl)s1`, the growth was 99% (inactive).

Take `COCCOC(C)C(/C=N/NC(N)=S)=N/NC(N)=S` (centres undefined): the growth was 97.7% (inactive).
